The values below come from PubChem BioAssay AID1347145 (National Center for Advancing Translational Sciences (NCATS), 2019).

Records with an inconclusive call do not appear. Values without a mark were called inactive. The source made the active and inactive calls. Calls follow the shape of the dose curve; as a rule, active = well fitted inhibition curve with a large enough effect; inconclusive = small, poorly fitted or top-dose-only effect; inactive = no such curve, though single readings can be large or run the other way.
For activity change, negative = inhibition in this document: 0% is about no effect.
Potency is read from the fitted curve at half-maximal effect.

The assay deals with N-terminal Xaa-Pro-Lys N-methyltransferase 1 (Homo sapiens) (UniProt Q9BV86). Put plainly: qHTS Assay for Inhibitors of N-terminal methyltransferase 1 (NTMT1): MTaseGlo Assay Confirmatory Screen, Round 1. The conditions noted are these: Recombinant NTMT1, MTase-Glo SAH luminescence; series mostly up to 57.1 µM; activity change, negative = inhibition: at the top concentration. The method, boiled down: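 Luminescence from MTase-Glo conversion of SAH to ATP measured activity after a 30 min RT reaction with 1 µM SPKRIA substrate, 100 µM SAM and 125 nM enzyme. Normalization used no-enzyme and DMSO controls, followed by Hill fitting.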
Chain of N-terminal Xaa-Pro-Lys N-methyltransferase 1 (Homo sapiens) (Q9BV86 whole entry, looked up): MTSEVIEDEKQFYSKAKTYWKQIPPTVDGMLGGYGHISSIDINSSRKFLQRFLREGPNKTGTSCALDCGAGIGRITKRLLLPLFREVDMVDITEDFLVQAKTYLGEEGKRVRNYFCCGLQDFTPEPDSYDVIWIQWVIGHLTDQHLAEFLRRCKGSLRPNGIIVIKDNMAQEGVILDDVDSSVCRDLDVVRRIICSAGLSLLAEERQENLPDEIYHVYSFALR
Background: Quantitative high-throughput screening tests each substance at several concentrations.
Regarding `OC[C@H]1O[C@@H](n2cnc3c(NCc4ccccc4)ncnc32)[C@H](O)[C@@H]1O`, the “activity change, negative = inhibition” value is -6.1%.
Same read-out and setting: next, `CCCC(=O)Nc1ncnc2c1ncn2[C@@H]1O[C@@H]2COP(=O)(O)O[C@H]2[C@H]1OC(=O)CCC`: 7.24%.
The same measure, in the same setting: the figure for `Nc1nc(Cl)nc2c1ncn2[C@@H]1O[C@H](CO)[C@@H](O)[C@@H]1F` is -0.202%; for `Nc1ncnc2c1ncn2[C@@H]1O[C@H](C[C@@H](N)CC[C@H](N)C(=O)O)[C@@H](O)[C@H]1O` it is 3.5%.
The same measure, in the same setting: next, `COc1cc2nc(N3CCOCC3)nc(NC3CCN(C)CC3)c2cc1OC`: -13.7%; `COc1cc2c(NC3CCN(C)CC3)nc(N3CCCN(C)CC3)nc2cc1OCCN(C)C`: -13.6%; `OC[C@H]1O[C@H](n2cnc3c(N[C@H]4CCC[C@@H]4O)ncnc32)[C@H](O)[C@@H]1O`: 19.1%.
With `Nc1ncnc2c1nc(Br)n2C1CC(O)C(CO)O1` (stereo unspecified), the “activity change, negative = inhibition” value was -4.15%.
Consider `OC[C@H]1O[C@@H](n2cnc3cncnc32)[C@H](O)[C@@H]1O`, for which the Potency is 13.7 µM (active).
Regarding `COc1cc2nc(N3CC[C@H](N(C)C)C3)nc(NC3CC3)c2cc1OC`, the “activity change, negative = inhibition” value is 3.23%.
For the compound `Nc1[nH]c(=O)nc2c1ncn2C1OC(CO)C(O)C1O` (stereo unspecified), the “activity change, negative = inhibition” value is 0.715%.
The same measure, in the same setting: the figure for `OC[C@H]1O[C@@H](n2cnc3c(NC4CCCC4)ncnc32)[C@H](O)C1O` (stereo partly specified) is 6.88%; for `Cc1cc2nc3c(=O)[nH]c(=O)nc-3n(C[C@H](O)[C@H](O)[C@H](O)COP(=O)(O)OP(=O)(O)OC[C@H]3O[C@@H](n4cnc5c(N)ncnc54)[C@H](O)[C@H]3O)c2cc1C` it is 613% [at 27.6 µM]; for `C[C@H](Cc1ccccc1)Nc1ncnc2c1ncn2[C@@H]1O[C@H](CO)[C@@H](O)[C@H]1O` it is 0.792%.
Same read-out and setting: the figure for `C[S+](CCC(N)C(=O)O)CC1O[C@@H](n2cnc3c(N)ncnc32)C(O)C1O` (stereo partly specified) is 424%.
Regarding `O=c1[nH]cnc2c1ncn2[C@@H]1O[C@H](CO)[C@@H](O)[C@H]1O`, the Potency result is “inactive”.
On to `COCCCCOc1cc2nc(N3CCCN(C)CC3)nc(NC3CCN(C)CC3)c2cc1OC`, for which the “activity change, negative = inhibition” value was -10%.
Same read-out and setting: the figure for `C[C@@H](Cc1ccccc1)Nc1ncnc2c1ncn2[C@@H]1O[C@H](CO)[C@@H](O)[C@H]1O` is -8.34%.
Same read-out and setting: the figure for `Nc1ncnc2c1ncn2[C@@H]1O[C@@H](CO)[C@H](O)[C@H]1O` is -5.73%; for `COc1cc2c(NC3CCN(C)CC3)nc(N3CCN(C)CC3)nc2cc1OCCCN(C)C` it is -19.5%; for `COc1cc2nc(N3CCOCC3)nc(NC3CCN(Cc4ccccc4)CC3)c2cc1OC` it is -12%.
Still for that read-out and setting: the figure for `CNc1nc(NC2CC2)c2cc(OC)c(OC)cc2n1` is 3.67%; for `COc1cc2nc(N3CCN(C)CC3)nc(NCCC3CC3)c2cc1OC` it is -15%.
As for `Nc1ccnc2c1ncn2[C@@H]1O[C@H](CO)[C@@H](O)[C@H]1O`, the Potency was 17.2 µM (active).
Consider `NCCNC(=O)Cc1ccc(NC(=O)Cc2ccc(Nc3ncnc4c3ncn4[C@@H]3O[C@H](CO)[C@@H](O)[C@H]3O)cc2)cc1`, for which the “activity change, negative = inhibition” value is -4.61%.
The same measure, in the same setting: next, `OCCNc1ncnc2c1ncn2[C@@H]1O[C@@H](CO)[C@H](O)[C@@H]1O`: 70.4%.
For the compound `Nc1ncnc2c1ncn2[C@@H]1O[C@H](COP(=O)(O)OP(=O)(O)OP(=O)(O)OP(=O)(O)OC[C@@H]2O[C@H](n3cnc4c(N)ncnc43)[C@@H](O)C2O)C(O)[C@H]1O` (stereo partly specified), the “activity change, negative = inhibition” value is 850%.
On the same count and under the same terms, the figure for `COc1cc2c(NC3CCN(C)CC3)nc(N3CCCN(C)CC3)nc2cc1OCCCN1CCOCC1` is -9.55%; for `CCCN(C)CCCOc1cc2nc(N3CCCN(C)CC3)nc(NC3CCN(C)CC3)c2cc1OC` it is -17.5%.
The same measure, in the same setting: the figure for `COc1cc2c(NC3CCN(C)CC3)nc(N3CCCN(C)CC3)nc2cc1OCCCN(C)C` is -15.2%; for `COc1cc2c(NC3CCN(C)CC3)nc(N3CCCN(C)CC3)nc2cc1OCCCN1CCCC1` it is -0.0592%.
On the same count and under the same terms, the figure for `OC[C@@H]1O[C@@H](n2cnc3c(NC4CCCC4)ncnc32)[C@H](O)[C@H]1O` is 7.9%; for `COc1cc2nc(N3CC[C@@H](N(C)C)C3)nc(NC3CC3)c2cc1OC` it is 17.4%.
Take `C=CCNc1nc(NC2CCN(C)CC2)c2cc(OC)c(OC)cc2n1`: the “activity change, negative = inhibition” value is -15.4%.
On the same count and under the same terms, next, `Nc1nc(Cl)nc2c1ncn2[C@@H]1O[C@H](CO)C(O)[C@H]1O` (stereo partly specified): -0.316%.
Still for that read-out and setting: the figure for `COC1C(CO)OC(n2cnc3c(=O)[nH]cnc32)C1O` (stereo unspecified) is -3.11%.
